Test results reported in the supplement of paper PMC6555819.

How the values were obtained:
Assay in all cases: PBM binding z-score (relative to random genomic background probes); higher = stronger binding; sequences stand for … in GC…GCGATTGACAGCGTAGAATGAAGG
[1] = test system: PPARg:RXRa IVT, anti-PPARg (NR concentration 270 nM, RXRa partner concentration 90 nM)
In short: (§1)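 Antibodies against each partner of ligand-free nuclear receptor dimers (one per run) detected binding on custom Agilent 4×180K protein-binding microarrays after 1 h incubation. The double-stranded probes had 34-nt variable regions carrying direct-repeat seeds, single-nucleotide variants, half-site ablations and random human genomic background sequences. Binding z-scores, from regression-normalized fluorescence, use the random background probes as reference.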

[2] = test system: PPARg DBDmut:RXRa IVT, anti-PPARg (DBD mutation: PPARg1 K132A/R137A, NR concentration 270 nM, RXRa partner concentration 90 nM)
In short: as §1

[3] = test system: PPARg DBDmut IVT, anti-PPARg (DBD mutation: PPARg1 K132A/R137A, NR concentration 270 nM)
In short: as §1

[4] = test system: PPARg homodimer (NR concentration 180 nM)
In short: as §1

[5] = test system: PXR:RXRa (NR concentration 270 nM, RXRa partner concentration 90 nM)
In short: as §1

[6] = test system: PXR homodimer (NR concentration 270 nM)
In short: as §1

[7] = test system: RARa:RXR (NR concentration 270 nM, RXRa partner concentration 90 nM)
In short: as §1

[8] = test system: RARa homodimer (NR concentration 270 nM)
In short: as §1

[9] = test system: RARb:RXRa (NR concentration 270 nM, RXRa partner concentration 90 nM)
In short: as §1

[10] = test system: RARb homodimer (NR concentration 270 nM)
In short: as §1

Sequence	PBM binding z-score [1]	PBM binding z-score [2]	PBM binding z-score [3]	PBM binding z-score [4]	PBM binding z-score [5]	PBM binding z-score [6]	PBM binding z-score [7]	PBM binding z-score [8]	PBM binding z-score [9]	PBM binding z-score [10]
CCTACGGGGCCACGAAAGGTCATTGATTCAGTGA	2.93	-0.766	-1.47	3.09	6.2	2.54	5.88	0.351	4.55	5.16
CGTCCAAGGTCAATGCTAGATCAGTGAAAGCATT	3.17	-0.125	0.742	2.99	3.36	0.745	3.86	1.18	4.94	3.73
CAAACTAGGTCACTAAAGGTCAAAGTCGAATGAC	8.98	4.79	2.9	5.36	6.84	2.87	7.45	3.41	5.53	5.66
CCTACTGGGCCGTTCAGAGGTCATTGATCATATG	2.34	-0.522	-0.314	1.94	4.75	2.25	4.52	0.491	2.7	3.78
CGTCAAAGATCAAGGTAACGTAACAGAAAGCAGC	0.642	0.647	0.471	0.374	0.00649	-0.253	0.485	0.251	0.252	-0.124
CCTACTGGGCCAAAGGTGATTGATTCCAATGCTC	5.36	0.238	0.204	0.439	0.0253	-0.311	0.327	-0.309	0.815	0.601
AGTCAAAGTGCATCTAGGTAACGTAAGATATGCT	2.46	0.878	0.653	0.197	0.516	0.154	0.595	-0.00454	1.53	0.456
TAGCCTAGGTCATGCGGGCCAATATAGTGTCGGC	2.94	-0.152	-0.18	0.69	1.64	-0.334	2.13	-0.396	3.67	3.15
CGAACGAGGTCATTGACAGGACAGTGAATAGTAA	5.72	2.22	0.785	3.3	5.28	3.11	5.46	0.884	4.82	3.73
TATTCAGGGTCAAAGGCCAGAGTACGAATGTCGA	5.28	4.08	6.08	3.43	4.67	0.543	6.17	1.17	4.83	3.61
ACTCGGAGGACAAAGGTCAGGGCTACGCCAGTGA	3.76	0.115	-0.434	4.95	4.18	0.463	5.81	1.53	4.69	4.65
GGAACGAGGTCAAAGTTGATAGCATCTGTCGACG	6.45	0.31	1.24	2.56	5.91	2.54	6.93	0.429	5.18	4.02
CCTAGTTGGTCAAGGTCACACCCGCTATAGGTAC	3.67	0.989	0.599	3.09	3.95	2.06	4.02	1.87	4.12	4.39
CGTACAAGGTCAAAGGTCAGTGAAGAGATGACGG	7.09	2.61	3.6	5.49	7.22	2.17	9.15	4.68	5.95	5.35
TAGCCTAGTTCATTCAGGGGCCAGTATAGAAAGC	1.45	-0.019	0.583	0.283	1.29	0.885	0.991	-0.411	1.72	1.64
CCTAGTTGGTCAAGGTCACATACGCTATAGGTAC	3.3	1.13	1	3.03	4.1	2.39	4.46	2.55	3.95	4.15
TCTGCTAGGTCATCGATGGTCAGCTAATCTGCTA	4.24	0.105	-0.541	0.22	1.81	-0.703	2.07	-1.04	4.02	3.19
TATCAAAGTTCAAAGGTAACGTAAGTATCCACAC	2.37	1.61	1.66	2.55	5.83	4.87	6.67	2.48	5.07	3.91
AATACGGGGTCACTAGGCCAGAGTAGGTACGAAT	7.02	1.49	1.57	2.6	5.78	1.06	6.3	1.34	5.12	4.41
CGAACTACGTCATCCAGGACAGTGAATACATTGA	0.155	0.664	1.1	0.384	-0.0551	0.144	0.358	0.377	-0.0115	-0.0588
GCTGCTAGTTCAACTGATGGTCAGCTAAAGCTCG	-0.512	-0.37	-1.33	-0.347	0.398	-0.4	0.418	-1.04	1.62	1.21
TTGCCTAGGTCATTGGGCCAGTATAGTACGCATC	3.83	0.969	-0.224	0.621	1.67	-0.193	2.13	-0.65	3.79	2.92
CGAACTAGGTCATTGACAGGACAGTGGATAGTAA	7.98	2.72	1.77	1.39	1.52	0.501	2.02	-0.303	3.53	2.83
